# Compounds without any hit were thinned out: in the full panel of roughly 83,000, 20% have a hit.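 Step 1: grow cells in 96-well plates. Step 2: add test compound at a single concentration. Step 3: incubate 48 h. Step 4: record percent growth.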 Values without a mark were called inactive. Activity calls are given as the source filed them. How the source made its calls: active means growth percent below 10; inactive means the rest.
# What was measured:
# Experiment in all cases: NCI-60 one-dose screen, 48 h (100 = growth as untreated, 0 = no growth, -100 = all killed)
# Details in all cases: 10 µM unless noted
# [1] = test system: T-47D breast
# [2] = test system: BT-549 breast
# [3] = test system: MDA-MB-435 melanoma
# [4] = test system: MCF7 breast
# [5] = test system: HCT-116 colon
# [6] = test system: HCC-2998 colon
# [7] = test system: KM12 colon
# [8] = test system: SW-620 colon
Compound,growth [1],growth [2],growth [3],growth [4],growth [5],growth [6],growth [7],growth [8]
COc1ccc(/C=C2/C(=O)Nc3cc(Cl)c(-c4csc(N)n4)cc32)cc1,23.5%,33.4%,-14.4% (active),25%,36.2%,77.3%,25.7%,
O=C(Nc1ccc(-n2cc(-c3ccncc3)c(-c3ccc(O)c(Cl)c3)n2)cc1)Nc1cccc(Cl)c1Cl,42.1%,59%,51.3%,42.2%,36.8%,70%,39.1%,
Nc1nccc(=S)[nH]1,99.6%,114%,110%,93.4%,109%,114%,106%,
Nc1nc(Cl)c2c(C(F)(F)F)cn(CC3CCNCC3)c2n1,104%,103%,76.5%,103%,48.3%,,101%,
Nc1ncnc2c1ncn2C1OC(COC(c2ccccc2)(c2ccccc2)c2ccccc2)C(O)C1O (stereo unspecified),103%,94%,99.6%,94.2%,92.4%,78.9%,99.2%,
O=C1c2ccccc2OC=C(c2ccccc2)N1CCCCNc1ccc(F)cc1,36.3%,59.1%,108%,85.6%,59.4%,104%,84.4%,
c1ccc2nc(Cn3cc[n+](Cc4ccc5ccccc5n4)c3)ccc2c1,29.8%,33.7%,52.8%,,,57.8%,48%,77.8%
CCc1c(C)c2cc3nc(NCc4ccccc4)oc3c(C)c2oc1=O,47.2%,32.6%,47.7%,73.1%,57.2%,79.6%,83.5%,
CC(C)[C@@H]1NC(=O)[C@]2(C)CSC(=N2)c2ccnc(c2)CNC(=O)C[C@@H](/C=C/CCS)OC1=O,-24.6% (active),42.7%,,16.1%,,-66.5% (active),6.09% (active),4.68% (active)
O=S(=O)(Nc1cccc2cc(OS(=O)(=O)c3ccccc3)ccc12)c1ccccc1,45.5%,45.4%,,36.8%,25.4%,96.4%,36.3%,29.5%
COc1ccc(CNc2nc3ccccc3c3c(=O)c4ccccc4sc23)cc1OC,93.5%,103%,,73.9%,68.8%,94%,79.8%,
O=C1CCC(=O)N1C1CCCCC1,85.8%,102%,,96.2%,99%,103%,101%,105%
ClC1c2ccccc2CCc2ccccc21,74.6%,93.8%,,92.1%,72.7%,,109%,101%
CCCCNc1cc(C(=O)O)cc(S(N)(=O)=O)c1Oc1ccccc1,103%,104%,,111%,110%,103%,107%,99.1%
CC1(C)N=C(N)N=C(N)N1c1ccc(OCC(=O)Nc2ccccc2)c(Cl)c1,70%,40.6%,,28.4%,19.2%,29.5%,18.1%,33%
COc1cc(/C=C/C(=O)c2c(C)[n+]([O-])c3ccccc3[n+]2[O-])ccc1O,111%,89.5%,,93%,91.2%,116%,108%,92.9%
c1cncc(-c2nc3ccccc3[nH]2)c1,103%,100%,,85.1%,93.8%,92.2%,97.5%,85.1%
Cc1cn(-c2cc(C(=O)Nc3cccc(-n4ccc5c(NC(=O)c6ccccc6)nccc54)c3)cc(C(F)(F)F)c2)cn1,62.5%,27.9%,,7.18% (active),-78.6% (active),,-25.6% (active),13.4%
O=S1(=O)N(CCNc2nccc(-c3c(-c4cccc(O)c4)nc4sccn34)n2)CCN1Cc1ccccc1,50.8%,69.9%,45.9%,59.5%,,109%,47.6%,

# Reference: PubChem BioAssay (NCI)
